This excerpt belongs to a sample that is enriched for hits.
HIV RNase H inh-1 – HIV-1 RT RNase H inhibitors, primary screen, biochemical, fluorescence | RT-RNase H RNA/DNA duplex cleavage | inhibition, % at 10 µM | 1.9% of 65,000 active; in the data active = inhibition above about 50%
RmlC RmlD mix – RmlC and RmlD coupled enzyme inhibitors, primary screen, biochemical, 384-well, compound mixtures, retest. AID 1532, 2009. RmlC/RmlD coupled enzyme inhibition, 384-well mixture HTS. 0.39% of 110,000 active. inhibition, % at 5.5 µM; in the data active = inhibition above about 30%, passing the limit was not always enough
HIV RNase H inh-2 – HIV-1 RT RNase H inhibitors, retest, confirmation, biochemical; shares compounds with HIV RNase H inh-1; Recombinant RT RNase H, fluorescent RNA/DNA duplex cleavage; inhibition, % at 10 µM; 39% of 1,000 active; AID 651, 2007; in the data active = inhibition above about 48%
The depositor's hits bear a star; ? = inconclusive; / = no result given.

SMILES	HIV RNase H inh-1	RmlC RmlD mix	HIV RNase H inh-2
CCCN(CCC)c1nc(NC2CCN(C(=O)OCC)CC2)nc(OC)n1	-10	12	/
O=C1CCCC2=C1C(c1ccccc1O)C1=C(CCCC1=O)O2	11	-7	/
Cc1ccccc1NC(=O)c1c(O)c2cccc3c2n(c1=O)CCC3	1	/	/
CCOc1ccccc1N1CSC2=C(C#N)C(c3c(OC)ccc4ccccc34)CC(=O)N2C1 (stereo unspecified)	73*	-3	64*
CCOC(=O)c1cc(-c2ccc(C)cc2)n(CCC(=O)NCCN(C)C)c1C	3	?	/
CC1CN(Cc2nc3c(c(=O)n(C)c(=O)n3C)n2Cc2ccc(Cl)cc2)CC(C)O1 (stereo unspecified)	-17	/	/
CCCn1nnnc1NC(=O)c1cccs1	/	7	/
COc1cc(-c2nn3c(Cc4ccccc4)nnc3s2)cc(OC)c1OC	91*	15	80*
COC(=O)c1cccc(N2C(=O)C(Cl)=C(N3CCOCC3)C2=O)c1	83*	6	62*
CCOc1cc2[nH]c(=O)n(CCC(=O)NCCc3ccc(OC)c(OC)c3)c(=O)c2cc1OCC	0	-5	/
O=C(CN1C(=O)COc2ccccc21)N(Cc1ccccc1)Cc1ccccn1	84*	-7	39
CCN(CC)Cc1c(O)ccc2c(-c3ccccc3)cc(=O)oc12	-6	-8	/
CCOC(=O)CSc1nc2cc(C(=O)NCc3ccco3)ccc2c(=O)n1C1CCCCC1	73*	14	57*
CC(=O)NC(c1ccco1)c1ccc2cccnc2c1O (stereo unspecified)	-6	/	/
CON/C=C(\C=Nc1ccc(Cl)cc1)c1ncc(C(F)(F)F)cc1Cl	/	20	/
CN(C)CCCN1C(=O)C(=O)/C(=C(/O)c2ccc3c(c2)OCCO3)C1c1ccccn1 (stereo unspecified)	-7	/	/
CCC1OC23CCCCC2C(C#N)(C(=N)O3)C1(C#N)C#N (stereo unspecified)	/	-4	/
CCOc1ccc(N(CC(=O)NC2CCCC2)S(=O)(=O)c2c(C)[nH]c(=O)[nH]c2=O)cc1	-6	-18	/
COc1cc(-c2nn3c(-c4ccccn4)nnc3s2)cc(OC)c1OC	-11	-5	/
Cc1nc(C)c(C(=O)Nc2nc3c(C)cccc3s2)o1	86*	-29	68*
CCCCn1c(CCC(=O)O)ccc1-c1cccs1	-10	-12	/
Cc1c(Br)c([N+](=O)[O-])nn1CC(=O)NCc1cccnc1	/	8	/
O=C(COc1ccc(Cl)cc1)Nc1nc(-c2ccc(S(=O)(=O)N3CCOCC3)cc2)cs1	/	-6	/
CCOc1ccccc1N1CCN(S(=O)(=O)CC)CC1	53*	-13	0
c1cncc(-c2nn3c(Cn4cnc5ccccc54)nnc3s2)c1	97*	-6	68*
SMILES	HIV RNase H inh-1	RmlC RmlD mix	HIV RNase H inh-2
COCC(=O)N(C)c1nnc(-c2ccc([N+](=O)[O-])cc2)s1	/	10	/
O=C(NCc1ccco1)c1cc2cc3ccc(Cl)cc3nc2o1	66*	11	58*
Clc1cccc(-c2nnc3sc(-c4ccc5c(c4)OCO5)nn23)c1	75*	/	/
COC[C@]12CN(C)C3C4[C@H](OC)[C@H]1C3([C@@H](OC)C[C@H]2O)[C@@H]1C[C@@]2(O)[C@H](OC(=O)c3ccccc3)[C@@H]1[C@]4(OC(C)=O)[C@@H](O)[C@@H]2OC	/	8	/
O/C(=C\Sc1nnc(Cc2ccccc2)o1)c1ccc(F)cc1	/	8	/
CCOC(=O)c1c(C)[nH]c(C(=O)CSc2nnc(CC(C)c3ccccc3)o2)c1C (stereo unspecified)	72*	-4	?
COc1ccc(CNC(=O)CSc2nnc(Cn3nnc4ccccc43)n2C)cc1	/	-11	/
CCOC(=O)c1ccccc1NC(=O)Cn1cnc2c(oc3ccccc32)c1=O	1	7	/
COc1ccc(OC)c(C2CC(=O)N3CN(c4cccc(Cl)c4C)CSC3=C2C#N)c1 (stereo unspecified)	21	6	/
CCn1cc(C(=O)NCc2ccco2)c(=O)c2cc(S(=O)(=O)N3CCCCCC3)ccc21	-24	5	/
O=C1C2ON(c3ccc(Br)cc3)C(c3cccnc3)C2C(=O)N1C1CCCCC1 (stereo unspecified)	64*	/	33
c1ccc(OCc2nnc3sc(-c4cccs4)nn23)cc1	-20	18	/
COC(=O)c1[nH]c2ccccc2c1NC(=O)CN1CCN(c2cccc(OC)c2)C(C)C1 (stereo unspecified)	2	17	/
CN1CCN(C2=C(Cl)C(=O)N(Cc3ccccc3)C2=O)CC1	-28	12	/
COc1ccc(N2CSC3=C(C#N)C(c4cc(OC)ccc4OC)CC(=O)N3C2)c(OC)c1 (stereo unspecified)	86*	6	67*
COc1cc(OC)c(-c2nn3c(-c4ccco4)nnc3s2)cc1OC	-18	10	/
Cc1[nH]c(=S)c(C#N)c(C)c1C(=O)Nc1ccccc1	/	-8	/
CCNC(=S)N/N=C/c1ccc(OCC(=O)Nc2ccc(C)cc2)cc1	/	10	/
CCCc1cc(C(=O)Nc2cccc(C(C)=O)c2)no1	-7	3	/
Cc1ccc(-n2ncc3c(NCCCN4CCCC4=O)ncnc32)c(C)c1	-7	/	/
O=C(NCc1ccccc1)c1cnc2n(c1=O)CCS2	0	4	/
COc1ccccc1NC(=O)c1nc[nH]c1C(=O)Nc1ccccc1OC	83*	-5	41
Cc1ccc2c(n1)CC(C)(C)CC2=O	/	2	/
CC(C)OC(=O)c1nn2c(C(F)(F)F)cc(-c3ccc(Br)o3)nc2c1Br	66*	-4	-7
O=c1[nH]cnc2cc(-c3ccccc3)sc12	-4	1	/
SMILES	HIV RNase H inh-1	RmlC RmlD mix	HIV RNase H inh-2
CCC(=O)Nc1sc2c(c1C(=O)N(C)C)CCCCC2	/	-4	/
O=C1CCCC2=C1C(c1ccco1)Nc1ccc3ccccc3c12 (stereo unspecified)	18	16	/
COc1ccc(-c2nc(C#N)c(NCC3CCCO3)o2)cc1OC (stereo unspecified)	-4	42*	/
COCCn1nnnc1C(c1ccc(O)c(OC)c1)N1CCc2ccccc2C1 (stereo unspecified)	61*	-8	-3
Cc1ccc(/C(O)=C2\C(=O)C(=O)N(CC(C)O)C2c2ccc(N(C)C)cc2)cc1 (stereo unspecified)	8	-12	/
CCCCS/C(=C(/C#N)C(N)=O)c1cc2c([nH]1)CCCC2	81*	-10	0
COc1ccc(S(=O)(=O)N(CC(=O)N2CCN(C)CC2)c2ccc(C)cc2)cc1OC	-3	-8	/
COc1ccc(N2C(=O)C(Cl)=C(N3CCCC(C)C3)C2=O)cc1 (stereo unspecified)	/	-10	/
CCN1C(=C2C(=O)c3ccccc3C2=O)C=Cc2ccccc21	-10	15	/
COc1ccc(-n2c(=O)c3ccccc3n(CC(=O)NC3CCCC3)c2=O)cc1	-5	-12	/
COc1ccc(N2CCN(CC(O)COc3ccc4c(c3)CCC4)CC2)cc1 (stereo unspecified)	/	14	/
CCOC(=O)c1ccc(N=Cc2nc(-c3ccccc3)oc2OC(C)=O)cc1	75*	11	1
Cc1cccc(Nc2nnc(-c3ccc(C(=O)N4C[C@H]5C[C@H](C4)c4cccc(=O)n4C5)cc3)c3ccccc23)c1	/	-4	/
CN(CC(=O)N1CCc2ccccc21)S(=O)(=O)c1cccc2cccnc12	-15	-11	/
C/C=C/Cn1c(Br)nc2c1c(=O)[nH]c(=O)n2C	-8	-10	/
CC1(C)Oc2ccc(C(=O)NC3CCCC3)cc2N(CC(=O)NC2CCCCC2)C1=O	73*	7	48
COc1ccc([C@H]2/C=C\CN(Cc3ccc(N(C)C)cc3)[C@@H](C)C(=O)N2Cc2ccc(F)cc2)cc1	/	0	/

High-throughput results as filed in PubChem.
